Calls of active or inactive are those of the source.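 Rule for the calls, unless noted: active = compounds lowering colon cancer cell viability after pretreatment blocking the GSK3B kinase; inactive = the rest.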
Assays:
[1] = Wnt pathway potentiators raising nuclear beta-catenin – imaging, WNT3A-conditioned medium, mouse C2C12, NPC library, primary screen (AID 1117326; in the data active = nuclear beta-catenin stimulation mostly above about 4.2%, no sharp cut-off; inactive = mostly below about 10%; note: reference of the scale not given here); details: stronger effect = higher value
[2] = stimulators of insulin release from INS-1E, primary screen, cell-based, 5 mM glucose, NPC library (AID 1117329;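 active = compound raises insulin release from rat beta cells at 5 mM glucose, no numeric limit stated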; note: reference of the scale not given here); details: rat INS-1E insulin secretion, at 10 µM, stronger effect = higher value
[3] = growth inhibition of GSK3B-pretreated HCT116 cells – cell-based, CellTiter-Glo, 0.2 to 20 µM (AID 1117336); details: HCT116 viability after GSK3B inhibitor, at 20 µM, stronger effect = higher value
[4] = inhibition of endothelial tube formation, primary screen, imaging, VEGF stimulated, CD31 staining, tube area, NPC library (AID 1117340;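 active = compound that reduces growth-factor-driven endothelial tube area in a mixed cell culture, no cutoff stated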); details: VEGF-stimulated ADSC/ECFC co-culture, at 10 µM, stronger effect = higher value
[5] = GLP1 release stimulators, primary, NCI-H716, NPC library (AID 1117341;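 active = compound raises GLP1 secretion from the human gut endocrine cells, with no numeric limit stated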; note: reference of the scale not given here); details: NCI-H716 cells, at 10 µM, stronger effect = higher value
[6] = HCT116 colon cancer cell growth inhibition, primary screen, CellTiter-Glo luminescence, NPC library (AID 1117342;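 active = compounds that lower survival of HCT116 colon cancer cells in the luminescence readout, no numeric limit stated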); details: at 20 µM (top of the series)
[7] = reduced SW480 viability measured with CellTiter-Glo, NPC library, primary (AID 1117343;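 active = compounds that lower viability of the colon cancer cells in the luminescence readout, with no numeric limit stated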); details: CellTiter-Glo luminescence; at 20 µM (top of the series)
[8] = NPC library primary testing for decreased DLD-1 cell viability via CellTiter-Glo (AID 1117346;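 active = compounds that lower survival of DLD-1 colon cancer cells in the luminescence readout, no cutoff given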); details: DLD-1 viability, CellTiter-Glo luminescence; at 20 µM (top of the series)

SMILES	nuclear beta-catenin stimulation ([1]; at 10 µM)	nuclear beta-catenin stimulation ([1]; stimulation, at 2 µM) [%]	insulin secretion stimulation [2]	viability decrease [3]	tube area decrease [4]	GLP1 secretion stimulation [5]	inhibition of viability [6]	viability decrease (inhibition) [7]	viability decrease (inhibition) [8]
CCCCC[C@H](O)C=C[C@H]1[C@H](O)CC(=O)[C@H]1CC=CCCCC(=O)O	0.5% (inactive)	-0.7	1.7% (inactive)	-18.4% (inactive)	28.7% (inactive)	3.8% (inactive)	-14.5% (inactive)	25.3% (inactive)	-48.6% (inactive)
COc1ccc2c(c1)c(CC(=O)OC/C=C(\C)CC/C=C(\C)CCC=C(C)C)c(C)n2C(=O)c1ccc(Cl)cc1	2.2% (inactive)	3	2.1% (inactive)	-16.7% (inactive)	5.1% (inactive)	-2.8% (inactive)	4.5% (inactive)	8.2% (inactive)	-1.2% (inactive)
NC(=O)COCCN1CCN(C(c2ccccc2)c2ccc(Cl)cc2)CC1 (stereo not drawn)	-0.4% (inactive)	1.4	1.7% (inactive)	-1.7% (inactive)	9.8% (inactive)	2.2% (inactive)	7.4% (inactive)	-24.9% (inactive)	-5.9% (inactive)
O=C(Nc1ccc(Cl)c(Cl)c1)C1CC1	0.1% (inactive)	0.9	2.2% (inactive)	25.6% (inactive)	24.7% (inactive)	-0.1% (inactive)	43.4% (inactive)	25.2% (inactive)	9.7% (inactive)
CCOc1ccc(NS(=O)(=O)c2ccc(N)cc2)nn1	-0.3% (inactive)	0.4	-0.2% (inactive)	1.55% (inactive)	-25.2% (inactive)	2.6% (inactive)	-1.7% (inactive)	29.4% (inactive)	4.15% (inactive)
C[C@@H](CN(C)C)CN1c2ccccc2Sc2ccccc21	3% (inactive)	-0.4	15.1% (active)	-61.3% (inactive)	0.6% (inactive)	10.3% (inactive)	45.3% (inactive)	103% (active)	48.3% (inactive)
CCN1CCN(c2cc(-c3ccc(F)cc3)c3c(n2)CCCCCC3)CC1	0.2% (inactive)	-3.3	1.9% (inactive)	104% (active)	24% (inactive)	11.2% (inactive)	113% (active)	132% (active)	102% (active)
COC(=O)C1=C(C)NC(C)=C(C(=O)OCC(C)=O)C1c1ccccc1[N+](=O)[O-] (stereo not drawn)	1.6% (inactive)	1.2	-0.3% (inactive)	25.5% (inactive)	7% (inactive)	-2.7% (inactive)	39.1% (inactive)	69.6% (active)	28.3% (inactive)
CCOC(=O)C(C#N)=C(c1ccccc1)c1ccccc1	0.9% (inactive)	1.8	6.6% (inactive)	-0.55% (inactive)	2.6% (inactive)	-0.1% (inactive)	26.4% (inactive)	18.9% (inactive)	15.2% (inactive)
O=C(O)Cc1ccccc1Oc1ccc(Cl)cc1Cl	0.5% (inactive)	0.7	1.5% (inactive)	-7.6% (inactive)	3.2% (inactive)	1% (inactive)	-0.8% (inactive)	-5% (inactive)	5.9% (inactive)
CCCCCCCC/C=C/C(=O)O	1.3% (inactive)	0.6	1.9% (inactive)	-52.2% (inactive)	-10.1% (inactive)	-3.8% (inactive)	5.93% (inactive)	85.3% (active)	45% (inactive)
c1ccc(CCNc2nc(-c3ccccc3)cs2)cc1	1.5% (inactive)	0.6	-1.4% (inactive)	38.9% (inactive)	34.9% (inactive)	-1.7% (inactive)	57.7% (active)	35.5% (inactive)	31.5% (inactive)
CCC(C(=O)OCCN(CC)CC)c1ccccc1 (stereo not drawn)	1.2% (inactive)	-0.6	1.3% (inactive)	-8.4% (inactive)	-11.9% (inactive)	-2.1% (inactive)	-0.3% (inactive)	4.5% (active)	-11.1% (inactive)
CN(C)C(=S)SC(=S)N(C)C	31.6% (inactive)	11.3	-0.3% (inactive)	-6.55% (inactive)	-36.6% (inactive)	4.1% (inactive)	11.5% (inactive)	35.3% (inactive)	0.2% (inactive)
O=C(CCN1CCN2CCCC2C1)N1c2ccccc2Sc2ccc(Cl)cc21 (stereo not drawn)	1.1% (inactive)	0.2	63.8% (active)	49.9% (inactive)	8% (inactive)	8.5% (inactive)	61.4% (active)	99.3% (active)	49.5% (inactive)
CCN(CC)S(=O)(=O)c1ccc(C(=O)O)cc1	1.6% (inactive)	0.7	-2.1% (inactive)	-8.6% (inactive)	8.6% (inactive)	-3.2% (inactive)	-14.7% (inactive)	40% (inactive)	7.45% (inactive)

SMILES	nuclear beta-catenin stimulation ([1]; at 10 µM)	nuclear beta-catenin stimulation ([1]; stimulation, at 2 µM) [%]	insulin secretion stimulation [2]	viability decrease [3]	tube area decrease [4]	GLP1 secretion stimulation [5]	inhibition of viability [6]	viability decrease (inhibition) [7]	viability decrease (inhibition) [8]
COc1ccc(C(C#N)C(C)C)cc1OC (stereo not drawn)	-1.8% (inactive)	0.3	2.2% (inactive)	-24.5% (inactive)	9.3% (inactive)	-3.4% (inactive)	13.4% (inactive)	-4.7% (active)	-19.9% (inactive)
CC(=O)Nc1ccn(C2COC(COC(=O)c3ccccc3)O2)c(=O)n1 (stereo not drawn)	8.2% (inactive)	-0.9	1% (inactive)	54% (active)	100% (active)	1.2% (inactive)	56.5% (active)	26.9% (inactive)	29.9% (inactive)
O=C(CCN1CCN(CCO)CC1)N1c2ccccc2Sc2ccc(C(F)(F)F)cc21	2.5% (inactive)	1.4	8.2% (inactive)	50.2% (active)	25.8% (inactive)	2.4% (inactive)	49.2% (inactive)	96.4% (active)	58.8% (active)
CCCOC(=O)c1cc(O)c(O)c(O)c1	4.2% (inactive)	1.9	-1.6% (inactive)	43.1% (inactive)	71.3% (active)	-2.1% (inactive)	35.1% (inactive)	78.3% (active)	58.4% (active)
O=C(NCCc1c[nH]c2ccccc12)c1cccnc1	1% (inactive)	1.7	-2.7% (inactive)	6.55% (inactive)	35.9% (inactive)	0.6% (inactive)	-5.5% (inactive)	71.3% (active)	-0.95% (inactive)
O=C(Oc1ccccc1)c1ccccc1O	-0.5% (inactive)	-1	-1.5% (inactive)	-4.35% (inactive)	14.3% (inactive)	-1.2% (inactive)	9.1% (inactive)	84.4% (active)	12.1% (inactive)
NC(=O)NC1N=C([O][Al])NC1=O (stereo not drawn)	0.7% (inactive)	-0.2	0.3% (inactive)	13.8% (inactive)	0.8% (inactive)	-2.5% (inactive)	2.07% (inactive)	19.8% (inactive)	-4.5% (inactive)
CN(C)CCOc1ccccc1Cc1ccccc1	-1.8% (inactive)	2.3	22% (active)	-14% (inactive)	4.9% (inactive)	-5.1% (inactive)	11.4% (inactive)	34% (inactive)	0.8% (inactive)
CCCC(O)C(CC)CO (stereo not drawn)	-0.6% (inactive)	1.4	-1.8% (inactive)	-18.3% (inactive)	16.6% (inactive)	-0.4% (inactive)	3.33% (inactive)	2.8% (inactive)	2.4% (inactive)
Cc1cc(O)cc2c1O[C@](C)(CCC[C@H](C)CCC[C@H](C)CCCC(C)C)CC2	-1.3% (inactive)	-2	3.8% (inactive)	12.5% (inactive)	6.7% (inactive)	0% (inactive)	14.3% (inactive)	-12.8% (inactive)	-10.9% (inactive)
CC(=O)OC[C@H]1O[C@@H](n2ncc(=O)[nH]c2=O)[C@H](OC(C)=O)[C@@H]1OC(C)=O	14% (inactive)	2.3	1.7% (inactive)	47.3% (active)	47.8% (active)	-0.6% (inactive)	16.2% (inactive)	26% (inactive)	-5.9% (inactive)
CC(=O)Nc1ccc(/C=N/NC(N)=S)cc1	0.3% (inactive)	0.5	-2.3% (inactive)	-4.65% (inactive)	-8.1% (inactive)	4.3% (inactive)	13.3% (inactive)	13% (inactive)	-1.8% (inactive)
CCCCOC(=O)CCCCCCCCC(=O)OCCCC	1.4% (inactive)	1	2.4% (inactive)	10.4% (inactive)	3.7% (inactive)	1.9% (inactive)	13.3% (inactive)	-9.1% (inactive)	7.6% (inactive)
CCN(CC)CC(=O)Nc1c(C)cccc1C(=O)OC	0% (inactive)	0.3	0.7% (inactive)	-3% (inactive)	27.1% (inactive)	4.8% (inactive)	-7.9% (inactive)	-13.2% (inactive)	-17.2% (inactive)
CN1C(CSCC(F)(F)F)Nc2cc(Cl)c(S(N)(=O)=O)cc2S1(=O)=O (stereo not drawn)	-0.4% (inactive)	-1.1	6.7% (inactive)	-2.8% (inactive)	-10.7% (inactive)	1.3% (inactive)	30.1% (inactive)	-4.4% (inactive)	-7.1% (inactive)
O=C1CC[C@H](C(=O)N2CCCCC2)N1	1.7% (inactive)	1	0.8% (inactive)	8.8% (inactive)	87.3% (active)	0.9% (inactive)	0.8% (inactive)	-22% (inactive)	0.1% (inactive)
